In the supplement of paper PMC11732987, “Enantioselective OTUD7B fragment discovery through chemoproteomics screening and high-throughput optimisation” (Communications Chemistry, 2025):

Key:
Assay in all cases: log2 ratio of Biotin-Ahx-Ub-VS probe labelling (fragment/DMSO); higher = less target engagement (more negative = stronger competition), active = hit call of the paper (q ≤ 0.05, log2 ratio ≤ -1)
Settings in all cases: compound concentration: 200 uM; treatment time: 3 h
USP34 = USP34 (UniProt Q70CQ2)
Chain of USP34 (Q70CQ2 whole entry, the tested form may be a part): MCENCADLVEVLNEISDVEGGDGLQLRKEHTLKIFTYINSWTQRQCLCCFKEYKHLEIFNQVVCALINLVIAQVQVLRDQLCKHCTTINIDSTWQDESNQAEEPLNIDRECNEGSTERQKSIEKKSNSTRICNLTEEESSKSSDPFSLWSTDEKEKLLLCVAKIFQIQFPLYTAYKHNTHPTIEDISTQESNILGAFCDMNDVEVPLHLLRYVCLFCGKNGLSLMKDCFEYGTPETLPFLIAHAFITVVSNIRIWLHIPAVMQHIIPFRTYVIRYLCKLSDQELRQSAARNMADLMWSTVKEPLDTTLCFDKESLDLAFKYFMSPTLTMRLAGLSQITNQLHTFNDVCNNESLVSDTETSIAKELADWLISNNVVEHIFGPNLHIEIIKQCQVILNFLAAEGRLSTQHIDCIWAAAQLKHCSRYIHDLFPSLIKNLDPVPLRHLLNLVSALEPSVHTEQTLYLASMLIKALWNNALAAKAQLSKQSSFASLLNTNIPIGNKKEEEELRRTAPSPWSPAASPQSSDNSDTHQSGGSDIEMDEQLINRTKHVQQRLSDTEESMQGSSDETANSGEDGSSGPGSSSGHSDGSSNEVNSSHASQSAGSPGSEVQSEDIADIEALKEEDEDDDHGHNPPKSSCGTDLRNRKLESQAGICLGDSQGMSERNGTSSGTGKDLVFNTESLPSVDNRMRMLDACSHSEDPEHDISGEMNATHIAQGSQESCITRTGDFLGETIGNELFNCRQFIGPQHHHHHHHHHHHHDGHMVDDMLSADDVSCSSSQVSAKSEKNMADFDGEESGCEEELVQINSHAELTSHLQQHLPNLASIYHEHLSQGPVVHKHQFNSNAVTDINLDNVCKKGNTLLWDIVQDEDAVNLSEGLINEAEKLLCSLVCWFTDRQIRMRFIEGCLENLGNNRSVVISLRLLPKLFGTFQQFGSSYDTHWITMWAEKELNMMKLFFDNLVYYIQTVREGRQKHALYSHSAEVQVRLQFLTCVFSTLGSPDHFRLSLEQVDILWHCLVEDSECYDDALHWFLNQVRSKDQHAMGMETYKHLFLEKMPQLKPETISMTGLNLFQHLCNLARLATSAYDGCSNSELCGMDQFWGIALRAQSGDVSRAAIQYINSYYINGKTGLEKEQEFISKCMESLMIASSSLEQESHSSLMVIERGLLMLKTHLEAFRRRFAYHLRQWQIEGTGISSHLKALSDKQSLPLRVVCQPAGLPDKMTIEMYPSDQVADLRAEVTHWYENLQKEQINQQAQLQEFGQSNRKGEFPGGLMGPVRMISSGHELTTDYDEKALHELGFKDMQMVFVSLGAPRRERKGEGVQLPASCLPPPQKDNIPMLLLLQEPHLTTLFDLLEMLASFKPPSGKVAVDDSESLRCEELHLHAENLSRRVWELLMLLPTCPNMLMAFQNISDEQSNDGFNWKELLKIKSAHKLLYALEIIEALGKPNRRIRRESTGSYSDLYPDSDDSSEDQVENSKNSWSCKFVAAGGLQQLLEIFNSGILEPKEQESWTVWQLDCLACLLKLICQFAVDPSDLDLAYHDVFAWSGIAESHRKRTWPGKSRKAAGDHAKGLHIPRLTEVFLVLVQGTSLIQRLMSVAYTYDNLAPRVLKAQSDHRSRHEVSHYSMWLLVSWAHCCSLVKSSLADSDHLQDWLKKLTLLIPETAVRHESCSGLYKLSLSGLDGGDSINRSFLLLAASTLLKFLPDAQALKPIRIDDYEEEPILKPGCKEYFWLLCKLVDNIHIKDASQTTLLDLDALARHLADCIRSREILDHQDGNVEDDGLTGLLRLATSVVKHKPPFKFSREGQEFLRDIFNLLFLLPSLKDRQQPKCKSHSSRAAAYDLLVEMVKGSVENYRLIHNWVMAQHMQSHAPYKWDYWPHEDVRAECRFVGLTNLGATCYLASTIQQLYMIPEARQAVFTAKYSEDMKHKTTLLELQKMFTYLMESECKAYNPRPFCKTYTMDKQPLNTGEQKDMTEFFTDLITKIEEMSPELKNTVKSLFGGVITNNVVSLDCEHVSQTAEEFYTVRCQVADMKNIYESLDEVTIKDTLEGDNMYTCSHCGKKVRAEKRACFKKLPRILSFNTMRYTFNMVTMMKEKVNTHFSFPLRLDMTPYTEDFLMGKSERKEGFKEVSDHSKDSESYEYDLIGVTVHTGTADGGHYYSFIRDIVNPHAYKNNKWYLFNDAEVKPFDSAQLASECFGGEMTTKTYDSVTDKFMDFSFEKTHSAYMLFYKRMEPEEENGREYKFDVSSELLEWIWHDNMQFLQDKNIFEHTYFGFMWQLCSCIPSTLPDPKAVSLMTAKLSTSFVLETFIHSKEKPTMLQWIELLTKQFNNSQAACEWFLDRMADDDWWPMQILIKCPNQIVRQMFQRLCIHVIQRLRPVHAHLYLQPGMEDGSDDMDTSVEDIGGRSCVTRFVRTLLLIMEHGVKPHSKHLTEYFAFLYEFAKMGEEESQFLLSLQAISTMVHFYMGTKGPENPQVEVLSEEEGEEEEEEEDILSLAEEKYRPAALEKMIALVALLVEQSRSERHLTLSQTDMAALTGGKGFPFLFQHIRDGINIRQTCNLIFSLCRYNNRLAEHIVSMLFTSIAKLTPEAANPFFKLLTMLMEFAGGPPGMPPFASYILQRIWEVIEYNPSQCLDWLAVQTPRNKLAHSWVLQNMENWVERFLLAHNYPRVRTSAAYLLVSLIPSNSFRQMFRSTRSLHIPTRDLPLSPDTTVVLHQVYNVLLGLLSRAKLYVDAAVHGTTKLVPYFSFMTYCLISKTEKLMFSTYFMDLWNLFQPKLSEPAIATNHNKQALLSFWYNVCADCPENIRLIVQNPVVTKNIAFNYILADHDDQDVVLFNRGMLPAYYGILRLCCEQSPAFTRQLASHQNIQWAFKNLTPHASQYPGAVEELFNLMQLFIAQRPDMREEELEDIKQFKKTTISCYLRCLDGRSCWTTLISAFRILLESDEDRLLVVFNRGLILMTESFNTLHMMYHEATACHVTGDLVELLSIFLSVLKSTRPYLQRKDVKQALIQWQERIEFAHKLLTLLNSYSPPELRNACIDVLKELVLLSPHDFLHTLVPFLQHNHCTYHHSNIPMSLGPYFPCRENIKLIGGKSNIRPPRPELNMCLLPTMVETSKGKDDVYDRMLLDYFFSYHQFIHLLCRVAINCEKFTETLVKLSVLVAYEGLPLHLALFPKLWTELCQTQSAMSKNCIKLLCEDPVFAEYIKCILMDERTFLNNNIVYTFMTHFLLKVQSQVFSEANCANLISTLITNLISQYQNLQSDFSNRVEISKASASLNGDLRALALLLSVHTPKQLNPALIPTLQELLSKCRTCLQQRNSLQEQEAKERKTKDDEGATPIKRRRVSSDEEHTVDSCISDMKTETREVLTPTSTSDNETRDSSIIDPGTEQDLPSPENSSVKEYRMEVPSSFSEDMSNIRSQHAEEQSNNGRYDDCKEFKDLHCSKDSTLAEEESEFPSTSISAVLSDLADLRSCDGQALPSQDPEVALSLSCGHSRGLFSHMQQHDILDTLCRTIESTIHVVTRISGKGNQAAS
In short: (§1)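 Fragment (200 µM) or vehicle was incubated for 3 h with triplicate HEK293T lysate samples of 495 µg, which were then treated with Biotin-Ahx-Ub-VS at 0.5 µM final for 1 h. Labelled DUBs were enriched on NeutrAvidin, digested with LysC and trypsin, and analysed by diaPASEF LC-MS/MS. Values are average log2 fragment/vehicle ratios from an unpaired t-test on global-median-normalised Spectronaut label-free quantities, using proteins with ≥2 unique peptides.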

USP36 = target: T1, USP36 (UniProt Q9P275)
T1 sequence (whole entry): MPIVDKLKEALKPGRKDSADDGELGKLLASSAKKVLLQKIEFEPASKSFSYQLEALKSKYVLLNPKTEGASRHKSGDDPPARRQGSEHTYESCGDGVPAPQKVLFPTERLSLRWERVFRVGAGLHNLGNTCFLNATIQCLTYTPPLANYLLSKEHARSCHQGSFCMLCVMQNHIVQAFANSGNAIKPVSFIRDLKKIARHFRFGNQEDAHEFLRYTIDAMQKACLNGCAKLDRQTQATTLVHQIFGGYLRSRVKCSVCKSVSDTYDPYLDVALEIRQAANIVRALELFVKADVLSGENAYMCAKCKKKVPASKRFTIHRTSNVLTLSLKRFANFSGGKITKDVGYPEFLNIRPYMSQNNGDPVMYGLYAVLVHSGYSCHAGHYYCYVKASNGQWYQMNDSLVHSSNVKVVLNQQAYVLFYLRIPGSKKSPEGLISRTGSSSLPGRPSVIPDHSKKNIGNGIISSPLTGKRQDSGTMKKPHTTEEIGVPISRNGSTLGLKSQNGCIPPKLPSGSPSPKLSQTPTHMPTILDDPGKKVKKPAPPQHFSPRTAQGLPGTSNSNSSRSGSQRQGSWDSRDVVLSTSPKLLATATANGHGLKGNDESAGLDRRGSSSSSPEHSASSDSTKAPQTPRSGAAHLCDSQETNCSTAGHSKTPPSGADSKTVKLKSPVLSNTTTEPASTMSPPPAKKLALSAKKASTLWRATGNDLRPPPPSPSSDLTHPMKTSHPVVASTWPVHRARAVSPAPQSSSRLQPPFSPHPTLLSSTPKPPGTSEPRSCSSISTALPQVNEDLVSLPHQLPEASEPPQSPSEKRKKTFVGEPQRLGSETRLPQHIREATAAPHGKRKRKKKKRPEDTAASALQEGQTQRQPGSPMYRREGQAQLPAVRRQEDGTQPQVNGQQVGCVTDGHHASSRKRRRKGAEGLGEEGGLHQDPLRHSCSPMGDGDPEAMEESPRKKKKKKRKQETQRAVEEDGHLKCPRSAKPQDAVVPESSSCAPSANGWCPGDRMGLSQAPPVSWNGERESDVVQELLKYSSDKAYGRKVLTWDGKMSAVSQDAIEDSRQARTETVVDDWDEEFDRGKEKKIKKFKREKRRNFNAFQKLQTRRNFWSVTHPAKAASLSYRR
In short: as §1

USP38 = target: T2, USP38 (UniProt Q8NB14)
T2 sequence (whole entry): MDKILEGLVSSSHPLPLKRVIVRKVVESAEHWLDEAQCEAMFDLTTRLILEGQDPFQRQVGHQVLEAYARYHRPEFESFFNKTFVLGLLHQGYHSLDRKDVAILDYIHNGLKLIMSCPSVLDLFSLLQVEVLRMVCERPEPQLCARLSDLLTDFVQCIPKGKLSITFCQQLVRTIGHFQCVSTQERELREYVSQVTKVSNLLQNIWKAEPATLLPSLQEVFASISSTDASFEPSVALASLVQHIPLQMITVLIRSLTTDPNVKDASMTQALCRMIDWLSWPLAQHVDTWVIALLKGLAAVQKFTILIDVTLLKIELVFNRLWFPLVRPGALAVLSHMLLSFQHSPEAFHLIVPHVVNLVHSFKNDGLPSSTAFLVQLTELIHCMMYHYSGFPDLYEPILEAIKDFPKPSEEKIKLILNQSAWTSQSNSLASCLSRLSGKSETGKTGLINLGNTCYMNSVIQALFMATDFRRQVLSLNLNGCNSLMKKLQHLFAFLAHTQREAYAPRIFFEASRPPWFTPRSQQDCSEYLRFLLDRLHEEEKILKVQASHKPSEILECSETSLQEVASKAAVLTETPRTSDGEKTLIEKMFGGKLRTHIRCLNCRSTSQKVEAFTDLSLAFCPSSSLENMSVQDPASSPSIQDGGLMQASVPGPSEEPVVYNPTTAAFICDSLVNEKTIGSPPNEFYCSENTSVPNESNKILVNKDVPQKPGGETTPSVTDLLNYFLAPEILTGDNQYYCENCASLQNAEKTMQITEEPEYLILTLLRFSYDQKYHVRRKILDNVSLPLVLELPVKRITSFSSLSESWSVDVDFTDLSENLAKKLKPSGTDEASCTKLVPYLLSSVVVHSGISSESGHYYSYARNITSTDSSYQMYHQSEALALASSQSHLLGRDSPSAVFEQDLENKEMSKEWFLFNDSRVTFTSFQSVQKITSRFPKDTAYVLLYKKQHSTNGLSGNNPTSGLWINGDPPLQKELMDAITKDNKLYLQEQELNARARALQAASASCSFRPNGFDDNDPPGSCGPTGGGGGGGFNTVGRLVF
In short: as §1

USP39 = target: T3, USP39 (UniProt Q53GS9)
T3 sequence (whole entry): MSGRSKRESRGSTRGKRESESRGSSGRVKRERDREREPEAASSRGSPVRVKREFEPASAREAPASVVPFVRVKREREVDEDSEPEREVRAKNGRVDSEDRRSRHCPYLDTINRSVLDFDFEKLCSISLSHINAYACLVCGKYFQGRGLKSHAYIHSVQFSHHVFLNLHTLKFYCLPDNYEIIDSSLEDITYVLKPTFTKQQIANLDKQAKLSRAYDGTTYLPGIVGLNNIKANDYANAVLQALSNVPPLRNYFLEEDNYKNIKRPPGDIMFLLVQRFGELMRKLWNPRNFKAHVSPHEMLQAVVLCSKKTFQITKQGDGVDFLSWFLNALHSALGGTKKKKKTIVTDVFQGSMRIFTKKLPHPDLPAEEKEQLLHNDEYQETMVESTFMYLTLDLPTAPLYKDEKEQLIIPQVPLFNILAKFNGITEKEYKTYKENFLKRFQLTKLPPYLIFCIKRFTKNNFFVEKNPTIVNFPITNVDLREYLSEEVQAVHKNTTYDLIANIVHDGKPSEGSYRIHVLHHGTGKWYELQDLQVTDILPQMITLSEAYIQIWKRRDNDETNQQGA
In short: as §1

USP4 = target: T4, USP4 (UniProt Q13107)
T4 sequence (whole entry): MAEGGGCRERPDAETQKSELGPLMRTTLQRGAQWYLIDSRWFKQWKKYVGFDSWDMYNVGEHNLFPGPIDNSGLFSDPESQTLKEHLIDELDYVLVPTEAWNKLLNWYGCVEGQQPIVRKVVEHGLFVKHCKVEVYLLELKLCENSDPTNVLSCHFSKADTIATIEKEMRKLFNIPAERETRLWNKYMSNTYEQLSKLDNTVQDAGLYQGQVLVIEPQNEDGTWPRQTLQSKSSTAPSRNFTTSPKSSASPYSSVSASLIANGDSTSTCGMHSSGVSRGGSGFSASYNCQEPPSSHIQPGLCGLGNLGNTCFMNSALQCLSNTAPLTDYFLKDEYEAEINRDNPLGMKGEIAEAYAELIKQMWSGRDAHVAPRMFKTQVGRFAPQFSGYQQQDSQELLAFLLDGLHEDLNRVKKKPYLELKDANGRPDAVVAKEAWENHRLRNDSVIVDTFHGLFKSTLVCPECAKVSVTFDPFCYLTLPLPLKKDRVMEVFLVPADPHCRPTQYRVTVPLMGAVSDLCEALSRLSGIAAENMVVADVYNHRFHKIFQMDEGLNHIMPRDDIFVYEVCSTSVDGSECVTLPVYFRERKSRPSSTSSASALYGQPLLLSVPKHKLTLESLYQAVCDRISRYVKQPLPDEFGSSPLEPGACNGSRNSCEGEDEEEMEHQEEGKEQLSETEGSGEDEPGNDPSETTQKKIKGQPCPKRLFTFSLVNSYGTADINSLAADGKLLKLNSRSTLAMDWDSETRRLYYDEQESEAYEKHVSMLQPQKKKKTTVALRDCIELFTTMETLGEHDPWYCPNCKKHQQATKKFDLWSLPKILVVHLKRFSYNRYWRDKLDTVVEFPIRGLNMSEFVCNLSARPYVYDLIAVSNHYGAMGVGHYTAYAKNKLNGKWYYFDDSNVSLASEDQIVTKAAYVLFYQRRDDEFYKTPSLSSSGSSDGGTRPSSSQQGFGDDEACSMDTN
In short: as §1

Measured: log2 ratio of Biotin-Ahx-Ub-VS probe labelling

O=C(CCl)Nc1cc2c(cc1Cl)OCCCO2
inactive: USP34 0.0191 | USP36 -0.11 | USP38 0.0869 | USP39 0.0922 | USP4 0.154
